# Laboratory results published in PubChem BioAssay AID504362 (National Center for Advancing Translational Sciences (NCATS), 2011).
# Values joined by “and” are separate entries in the source; they are usually repeats but may differ in a detail not shown here. Identical values can stand only once. Records with an inconclusive call do not appear. Active and inactive are the calls of the source. Calls follow the shape of the dose curve; as a rule, active = well fitted activation curve with a large enough effect; inconclusive = small, poorly fitted or top-dose-only effect; inactive = flat fitted curve, though single readings scatter.
# Test: qHTS Assay for Identifying a Potential Treatment of Ataxia-Telangiectasia: SAR for Probe
# Settings: F2112 A-T fibroblasts, NCS-induced pKAP1 AlphaLISA
# From the text: NIH Chemical Genomics Center [NCGC] NIH Molecular Libraries Probe Centers Network [MLPCN] MLPCN Grant: MH089030-01 Assay Submitter (PI): Wei Zheng and Yosef Shiloh Ataxia-telangiectasia (A-T) is a devastating and progressive disease for which, there is no cure. Although A-T is a multisystem disease, it is stereotyped characterized by its neurological symptoms such as truncal ataxia, due to cerebellar cortical degeneration of the Purkinje and granule cells. Other symptoms of A-T are telangiectasias (dilated blood vessels), primary immunodeficiency, marked sensitivity to ionizing radiation (IR), chromosomal instability and predisposition to cancer. The underlying genetic cause of A-T is null mutations in the ATM (A-T mutated) gene. ATM is a nuclear serine/threonine kinase that functions as a master regulator of the cellular responses to double strand breaks (DSBs) in the DNA. Upon activation by DSBs, ATM phosphorylates a plethora of downstream targets, including KAP-1 on Ser82452. […] To screen for small molecules that will compensate for the loss of ATM in cells derived from A-T patients, we monitored KAP-1 phosphorylation as a readout for ATM-like activity using an AlphaLISA assay. […]
# qHTS Assay Protocol: Step,Parameter,Value,Description 1. […] Readout, EnVision, EnVision plate reader. […] EnVision protocol for 1536-well AlphaScreen read (30ms excitation, 100ms read), about 10 min/plate.
structure (smiles),measurement,value
CC(=O)c1c(O)c(C)c(O)c(Cc2c(O)c3c(c(C(=O)/C=C/c4ccccc4)c2O)OC(C)(C)C=C3)c1O,Potency,29.2 µM (active) and 10 µM (active)
